Assay results reported in PubChem BioAssay (NCI).
The panel holds about 83,000 compounds, 20% with a hit somewhere; the sample as a whole holds those more often.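 A percent growth of 40 corresponds to 60% growth inhibition; 0 means no net growth; -100 means all cells died. Active threshold: below 10.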 Values without a mark were called inactive. Active and inactive are the calls of the source.

How the values were obtained:
Experiment in all cases: NCI-60 one-dose screen, 48 h (100 = growth as untreated, 0 = no growth, -100 = all killed)
Conditions in all cases: 10 µM
[1] = system: T-47D breast
[2] = system: BT-549 breast
[3] = system: MDA-MB-435 melanoma
[4] = system: SW-620 colon
[5] = system: MCF7 breast
[6] = system: HCT-116 colon
[7] = system: HCC-2998 colon
[8] = system: KM12 colon

SMILES: COc1cc(N)c2ncccc2c1SC
- growth [1]: 93.1%
- growth [2]: 102%
- growth [3]: 110%
- growth [4]: 104%
- growth [5]: 104%
- growth [6]: 99.3%
- growth [7]: 102%
- growth [8]: 102%

SMILES: Oc1ccc(-c2[nH]c3ccccc3c2-c2nc3ccccc3o2)cc1
- growth [1]: 40%
- growth [2]: 64.7%
- growth [3]: 0.478% (active)
- growth [4]: 40.9%
- growth [5]: 24.1%
- growth [6]: 23.7%
- growth [7]: 58.5%
- growth [8]: 21%

SMILES: Cc1cn(-c2cccc(NC(=O)c3ccc(C)c(Nc4nccc(-c5cccnc5)n4)c3)c2)cn1
- growth [1]: 46%
- growth [2]: -39.4% (active)
- growth [3]: -27.8% (active)
- growth [4]: 20.2%
- growth [5]: -24.6% (active)
- growth [6]: -87.4% (active)
- growth [7]: 41.7%
- growth [8]: -94.9% (active)

SMILES: Cc1cc(=O)n2nnc3cc(Cl)c(Cl)cc3n12
- growth [1]: 76.3%
- growth [2]: 114%
- growth [3]: 103%
- growth [4]: 23.4%
- growth [5]: 96.3%
- growth [6]: 91.8%
- growth [7]: 108%
- growth [8]: 109%

SMILES: COc1cc(-c2csc(NC(=O)Nc3cc(C(F)(F)F)cc(C(F)(F)F)c3)n2)cc(OC)c1OC
- growth [1]: -8.28% (active)
- growth [2]: 0.972% (active)
- growth [3]: 13%
- growth [4]: 26.5%
- growth [5]: 2.97% (active)
- growth [6]: 0.288% (active)
- growth [7]: 22.4%
- growth [8]: 18.7%

SMILES: O=C(CCc1nnc2sc(-c3cc(O)c(O)c(O)c3)nn12)c1nc2ccccc2[nH]1
- growth [1]: 83.9%
- growth [2]: 107%
- growth [3]: 98.9%
- growth [4]: 116%
- growth [5]: 85.8%
- growth [6]: 85.7%
- growth [7]: 111%
- growth [8]: 105%

SMILES: COc1ccccc1-n1c(-c2csc(NC(C)=O)n2)n[nH]c1=S
- growth [1]: 104%
- growth [2]: 94.7%
- growth [3]: 85.3%
- growth [4]: 105%
- growth [5]: 97.5%
- growth [6]: 100%
- growth [7]: 101%
- growth [8]: 104%

SMILES: COc1cc2cc(Oc3ccc(NC(=O)Nc4cccc(C(F)(F)F)c4)cc3)c(C)nc2cc1OC
- growth [1]: 27.8%
- growth [2]: -8.13% (active)
- growth [3]: 7.23% (active)
- growth [4]: 17.5%
- growth [5]: 6.81% (active)
- growth [6]: 6.71% (active)
- growth [7]: 25.4%
- growth [8]: -10.2% (active)

SMILES: Cn1c2ccccc2c2c3[nH][nH]c(=O)c3c3c4ccccc4[nH]c3c21
- growth [1]: 42.9%
- growth [2]: 20.5%
- growth [3]: 23.6%
- growth [4]: 20.7%
- growth [5]: 5.82% (active)
- growth [6]: -52.8% (active)
- growth [7]: 26.5%
- growth [8]: 10.7%

SMILES: COC(=O)C1OC1c1cc([N+](=O)[O-])ccc1OC (stereo not drawn)
- growth [1]: 70%
- growth [2]: 107%
- growth [3]: 107%
- growth [4]: 107%
- growth [5]: 89.3%
- growth [6]: 102%
- growth [7]: 96.1%
- growth [8]: 99.3%

SMILES: COc1cc(/C=C2\CCCC3=C2NC(N)=NC3c2cc(OC)c(OC)c(OC)c2)cc(OC)c1OC (stereo not drawn)
- growth [1]: 27.5%
- growth [2]: -38.7% (active)
- growth [3]: -17.9% (active)
- growth [4]: -22.3% (active)
- growth [5]: 43%
- growth [6]: -81.6% (active)
- growth [7]: -35.2% (active)
- growth [8]: -75.8% (active)

SMILES: Cc1[nH]c2ccccc2c1/C=N/Nc1ncnc2sc3c(c12)CCN(CC(=O)OC(C)(C)C)C3
- growth [1]: 80.7%
- growth [2]: 81.4%
- growth [3]: 32.3%
- growth [4]: 60%
- growth [5]: 65.4%
- growth [6]: 40.8%
- growth [7]: 99.5%
- growth [8]: 76%

SMILES: CCN(CC)CCCC(C)Nc1c2ccc(Cl)cc2nc2ccc(OC)cc12 (stereo not drawn)
- growth [1]: 14%
- growth [2]: 56.2%
- growth [3]: -18.9% (active)
- growth [4]: -19.1% (active)
- growth [5]: -11.6% (active)
- growth [6]: 12.3%
- growth [7]: 15.3%
- growth [8]: 22.1%

SMILES: CC(=O)Nc1ccc(S(=O)(=O)c2ccnc3cc(Cl)ccc23)cc1
- growth [1]: 72.5%
- growth [2]: 94.9%
- growth [3]: 73.9%
- growth [4]: 81.8%
- growth [5]: 57.8%
- growth [6]: 78.7%
- growth [7]: 100%
- growth [8]: 90.1%

SMILES: O=c1cn[nH]c2ccc(Br)cc12
- growth [1]: 83%
- growth [2]: 105%
- growth [3]: 111%
- growth [4]: 103%
- growth [5]: 105%
- growth [6]: 97.8%
- growth [7]: 108%
- growth [8]: 98.7%

SMILES: COc1ccc(-c2nn(-c3cccc(Cl)c3)cc2C=C(C#N)C#N)cc1
- growth [1]: 21.1%
- growth [2]: -34.8% (active)
- growth [3]: -68.5% (active)
- growth [4]: -2.25% (active)
- growth [5]: -11.6% (active)
- growth [6]: -40.9% (active)
- growth [7]: 8.75% (active)
- growth [8]: 4.48% (active)

SMILES: NS(=O)(=O)c1ccc(Br)cc1
- growth [1]: 84.7%
- growth [2]: 87.6%
- growth [3]: 105%
- growth [4]: 112%
- growth [5]: 94%
- growth [6]: 81.4%
- growth [7]: 108%
- growth [8]: 99.5%

SMILES: CCCCCCCCCCCCCCCCCC[n+]1ccc2c(C)c3c(c(C)c2c1)c1cc(O)ccc1n3CC
- growth [1]: 23.5%
- growth [2]: -11% (active)
- growth [3]: -53.4% (active)
- growth [4]: 13.3%
- growth [5]: 28.3%
- growth [6]: 7.88% (active)
- growth [7]: 31.5%
- growth [8]: 10.8%

SMILES: O=C(O)c1cn(C2CC2)c2cc(N3CCN(C(=O)c4cc(-c5ccc(Cl)cc5)nc5ccccc45)CC3)c(F)cc2c1=O
- growth [1]: 86.7%
- growth [2]: 83.5%
- growth [3]: 95.6%
- growth [4]: 97.5%
- growth [5]: 89.7%
- growth [6]: 84.3%
- growth [7]: 99.2%
- growth [8]: 102%

SMILES: CC(C)(C)c1ccc(S(=O)(=O)N[C@H]2CC[C@H]3[C@@H]4CCc5cc(O)ccc5[C@H]4CC[C@]23C)cc1
- growth [1]: 26.2%
- growth [2]: 43.9%
- growth [3]: 30.4%
- growth [4]: 58.5%
- growth [5]: 14.9%
- growth [6]: 22.1%
- growth [7]: 74.4%
- growth [8]: 39.2%

SMILES: CCn1c2ccc(O)cc2c2c(C)c3c[n+](C)ccc3c(C)c21
- growth [1]: -6.62% (active)
- growth [2]: -13% (active)
- growth [3]: 64.9%
- growth [4]: 41.3%
- growth [5]: 16.7%
- growth [6]: 33.9%
- growth [7]: 35.1%
- growth [8]: 21.5%

SMILES: C[C@]12CCC3c4ccc(O)cc4C[C@@H](CCCCCCCCCS(=O)CCCC(F)(F)C(F)(F)F)C3C1CC[C@@H]2O (stereo partly drawn)
- growth [1]: 41.2%
- growth [2]: 86.1%
- growth [3]: 88.8%
- growth [4]: 97.1%
- growth [5]: 15.9%
- growth [6]: 71.4%
- growth [7]: 87%
- growth [8]: 80.4%

SMILES: CC[C@@H](C(=O)[C@@H](C)[C@@H](O)[C@H](C)[C@@H]1O[C@@H]([C@@H](CC)C(=O)N(CC)CC)CC[C@@H]1C)C1O[C@]2(C=CC(=O)[C@]3(CC[C@@](C)([C@H]4CC[C@](O)(CC)[C@H](C)O4)O3)O2)[C@H](C)C[C@@H]1C (stereo partly drawn)
- growth [1]: 16.2%
- growth [2]: 43.8%
- growth [3]: 30.2%
- growth [4]: 25.3%
- growth [5]: 5.81% (active)
- growth [6]: 5.97% (active)
- growth [7]: 29%
- growth [8]: 40.9%

SMILES: CC(=O)COc1ccc(Cl)cc1Cl
- growth [1]: 98.7%
- growth [2]: 111%
- growth [3]: 102%
- growth [4]: 97.2%
- growth [5]: 104%
- growth [6]: 99.1%
- growth [7]: 109%
- growth [8]: 113%

SMILES: O=C1/C(=C/c2ccc3c(c2)OCO3)SC(=S)N1C1c2ccccc2Oc2ccccc21
- growth [1]: 104%
- growth [2]: 91.1%
- growth [3]: 96.5%
- growth [4]: 103%
- growth [5]: 91.6%
- growth [6]: 92.9%
- growth [7]: 80.1%
- growth [8]: 96.6%

SMILES: Cc1c2c[n+](C(C)C)ccc2c(C)c2c1[nH]c1ccccc12
- growth [1]: -13.7% (active)
- growth [2]: 2.83% (active)
- growth [3]: 15.9%
- growth [4]: 22%
- growth [5]: 3.87% (active)
- growth [6]: 20.1%
- growth [7]: 18.8%
- growth [8]: 8.68% (active)

SMILES: CCOC(=O)C1C(C(=O)OCC)C2C(=O)C3C(C(=O)OCC)C(C(=O)OCC)C3C(=O)C12 (stereo not drawn)
- growth [1]: 100%
- growth [2]: 109%
- growth [3]: 105%
- growth [4]: 111%
- growth [5]: 99.8%
- growth [6]: 104%
- growth [7]: 107%
- growth [8]: 109%

SMILES: CCn1c(SCCc2ccccc2)nnc1-c1nn(-c2ccc(Cl)cc2Cl)c(-c2ccc(Cl)cc2)c1C
- growth [1]: 42.2%
- growth [2]: 93.4%
- growth [3]: 83.2%
- growth [4]: 83.3%
- growth [5]: 58.7%
- growth [6]: 39.1%
- growth [7]: 110%
- growth [8]: 69.5%

SMILES: O=[N+]([O-])c1ccc2ncccc2c1Cl
- growth [1]: 68.7%
- growth [2]: 43.6%
- growth [3]: -36.9% (active)
- growth [4]: 14.5%
- growth [5]: 13.4%
- growth [6]: 5.31% (active)
- growth [7]: 106%
- growth [8]: -7.28% (active)

SMILES: CC(C)(C)OC(=O)N1CCc2c(sc3ncnc(N/N=C/c4cccc(Br)c4)c23)C1
- growth [1]: 20.2%
- growth [2]: 79.4%
- growth [3]: 34.3%
- growth [4]: 41.1%
- growth [5]: 5.3% (active)
- growth [6]: 29.6%
- growth [7]: 42.6%
- growth [8]: 62.3%

SMILES: COc1ccc(-c2nn(-c3cccc(Cl)c3)cc2-c2c(C#N)c(=O)n3[nH]c(-c4ccc(C)cc4)nc3c2C#N)cc1
- growth [1]: 55.6%
- growth [2]: 43.4%
- growth [3]: 10.8%
- growth [4]: -21% (active)
- growth [5]: 21.2%
- growth [6]: 9.86% (active)
- growth [7]: 52.2%
- growth [8]: 55.1%
